Test results taken from PubChem BioAssay (NCI).
About 83,000 compounds went through this panel and 20% of them were active in at least one assay; those are over-represented in the sample as a whole.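 48-hour exposure, single concentration, 96-well plates; percent growth endpoint where 0 means no net growth. Active: below 10.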 Activity calls are given as the source filed them.

What was measured:
Assay in all cases: NCI-60 one-dose screen, 48 h (100 = growth as untreated, 0 = no growth, -100 = all killed)
Conditions in all cases: 10 µM unless noted
[1] = tested on: DU-145 prostate
[2] = tested on: K-562 leukemia
[3] = tested on: MALME-3M melanoma
[4] = tested on: MDA-MB-231 breast
[5] = tested on: RXF 393 renal
[6] = tested on: SF-268 CNS
[7] = tested on: SF-295 CNS
[8] = tested on: SF-539 CNS
[9] = tested on: UACC-257 melanoma

Measured: growth

COc1cc2c(cc1O)CCN1C[C@@H](CC(C)C)[C@@H](O)C[C@@H]21
inactive: [1] 111% | [2] 96% | [3] 100% | [4] 103% | [5] 107% | [6] 107% | [7] 97.4% | [8] 96.7% | [9] 99.5%

COC1=C(OC)C(=O)C(CCCCCCCCCC[P+](c2ccccc2)(c2ccccc2)c2ccccc2)=C(C)C1=O
active: [1] 6.01% | [2] -48.9% | [3] -86.3% | [4] -39.6% | [5] -56.7% | [6] -61.6% | [7] -52.6% | [8] -25.1% | [9] -61.2%

CC(C)(C)OC(=O)NCCc1ccc(N=C=S)cc1
inactive: [1] 64.6% | [2] 57% | [3] 54.8% | [4] 88.4% | [5] 54.9% | [6] 71.9% | [7] 55.5% | [8] 69.2% | [9] 78.9%

COc1ccncc1S(=O)(=O)NC(=O)Nc1ccc(Cl)c(Cl)c1
inactive: [1] 109% | [2] 77.5% | [3] 90.1% | [4] 100% | [5] 79.3% | [6] 91% | [7] 85.4% | [8] 107%
active: [9] -32.8%

c1ccc(-c2cn(-c3ccccc3)c(-c3ccccc3)n2)cc1
inactive: [1] 71.4% | [3] 95% | [4] 94.3% | [5] 79.9% | [6] 85.5% | [7] 127% | [8] 73.5%
active: [2] -51.5% | [9] -45.3%

O=c1[nH]c(NCc2ccccc2)nc2nc(Nc3ccc(NC(=S)Nc4ccccc4)cc3)nc(-c3ccc(O)cc3O)c12
inactive: [1] 116% | [2] 63.3% | [3] 103% | [4] 90.2% | [5] 81.4% | [6] 96% | [7] 147% | [8] 108% | [9] 39.7%

COc1ccc(/C=C2\Oc3cc(OCCCN4CCCC4)ccc3C2=O)c(OC)c1
inactive: [1] 71.2% | [3] 106% | [4] 78.8% | [5] 77.3% | [6] 87.3% | [7] 99.8% | [8] 51.6% | [9] 103%
active: [2] -30.4%

Nc1cccc(Cl)c1N
inactive: [1] 117% | [2] 102% | [3] 116% | [4] 99.3% | [5] 121% | [6] 104% | [7] 118% | [8] 90.4% | [9] 113%

Cc1csc(NC(c2ccc(Br)cc2)c2c(C)nc3ccccn23)n1 (stereo not given)
inactive: [1] 107% | [2] 79.9% | [3] 88.4% | [4] 84% | [5] 112% | [6] 92.2% | [7] 74.7% | [8] 101% | [9] 76.1%

Clc1ccc2c(NC3CCC(NC4CCCCC4)CC3)ccnc2c1 (stereo not given)
active: [2] 0.509% | [8] 0.613% | [9] -51.5%
inactive: [1] 80.9% | [3] 34.6% | [4] 45.4% | [5] 51.2% | [6] 84.7% | [7] 60.1%

O=C(Nc1ccc(Cl)c(Cl)c1)NS(=O)(=O)c1cnccc1Oc1ccc(F)cc1
active: [9] -7.26%
inactive: [1] 78.5% | [2] 19.6% | [3] 41.2% | [4] 93.9% | [5] 38% | [6] 80.7% | [7] 13.7% | [8] 90.1%

O=[N+]([O-])c1ccc(-c2cn(-c3ccccc3)c(-c3ccccc3)n2)cc1
inactive: [1] 109% | [2] 62.5% | [3] 141% | [4] 49.5% | [5] 65.3% | [6] 91.4% | [8] 116%
active: [7] -21.1% | [9] -2.3%

COc1cc2c(cc1OCCCN1CCN(CCCn3c4ccccc4c4ccccc43)CC1)N=C[C@@H]1CCCN1C2=O
active: [1] -85.9% | [2] -50.1% | [3] -82.5% | [4] -69.3% | [5] -78.3% | [6] -87.8% | [7] -92.3% | [8] -91.3% | [9] -70.3%

O=C1/C(=C/c2ccccc2)Oc2ccc(O)c(I)c21
inactive: [1] 111% | [2] 99.5% | [3] 101% | [4] 81% | [5] 108% | [6] 82.6% | [7] 104% | [8] 87.7% | [9] 96.6%

c1cc2[nH]ncc2cc1-c1nc2ccc3[nH]ncc3c2c2c1CCC2
inactive: [1] 54.3% | [2] 15.4% | [3] 47.3% | [4] 70.2% | [5] 19.5% | [6] 56.2% | [7] 80.6% | [8] 45% | [9] 65.8%

CCCCCc1cc[n+](CC(=O)c2ccc([N+](=O)[O-])cc2)cc1
inactive: [1] 79.2% | [2] 34.7% | [3] 85.2% | [4] 70% | [5] 97.6% | [6] 87.3% | [7] 95.2% | [8] 96.9% | [9] 35.6%

CCOC(=O)C1C(=O)C=C(c2ccc(OC)cc2)CC1c1sc(N(C)Cc2ccccc2)nc1Cl (stereo not given)
inactive: [1] 91.5% | [2] 68.4% | [3] 93.4% | [4] 68.3% | [5] 93.9% | [6] 74.4% | [7] 83.6% | [8] 84.7% | [9] 91.2%

COc1ccc(Nc2ncccc2C(=O)NCc2cn(Cc3cccc(Oc4ccccc4)c3)nn2)cc1
inactive: [1] 46.1% | [2] 33.6% | [3] 41.4% | [4] 52% | [5] 46% | [6] 50% | [7] 33.7% | [8] 33.6% | [9] 88.8%

COc1ccc(-c2nc3sc(-c4cc(OC)c(OC)c(OC)c4)nn3c2/C=C2/C(=O)Nc3ccc(F)cc32)cc1
inactive: [2] 19.9% | [8] 97.7%
active: [1] -61.9% | [3] -48.3% | [4] -31% | [5] -32% | [6] -7.6% | [7] -17.2% | [9] -25%

Cc1nn(-c2ccc([N+](=O)[O-])cc2)c2ncnc(NCCc3ccccc3)c12
inactive: [1] 110% | [2] 76.8% | [3] 121% | [4] 102% | [5] 102% | [6] 94.7% | [7] 111% | [8] 99.5% | [9] 106%

O=[N+]([O-])c1cc(Cl)c2[nH]c3c(Cl)cc([N+](=O)[O-])cc3c2c1
inactive: [1] 22.9% | [5] 12.4% | [6] 12.9% | [8] 23.8%
active: [2] 3.44% | [3] -16.5% | [4] -30.3% | [7] -35.5% | [9] -52.2%

CN1C(=O)N(C)C2C1NN=c1s/c(=C\C=C\c3ccccc3)c(=O)n12 (stereo not given)
inactive: [1] 69.3% | [2] 20.6% | [3] 62.6% | [4] 65% | [5] 77.7% | [6] 67.2% | [7] 45.7% | [8] 54.8% | [9] 73.4%

O=C1Nc2ccc3c(c2/C1=C\c1cc2c(cc1Br)OCO2)OCO3
active: [1] -12.6% | [3] -5.38% | [5] -16.3% | [8] -36%
inactive: [2] 14.9% | [4] 24.5% | [6] 33.8% | [7] 11.2% | [9] 58.3%

COc1ccc(Nc2nn3c(-c4ccccc4)cc(-c4ccccc4)nc3c2C(N)=O)c(OC)c1
inactive: [1] 38.2% | [2] 58.1% | [3] 44.7% | [4] 29.3% | [5] 84.7% | [6] 53.4% | [7] 37.5% | [8] 13.4% | [9] 62.4%

CN(C[C@H]1Cc2c(cccc2N2CCN(Cc3ccccn3)CC2)CN1)[C@H]1CCCc2cccnc21
active: [2] 9.95%
inactive: [1] 66.6% | [3] 88.3% | [4] 70.2% | [5] 77.9% | [6] 63.8% | [7] 43.4% | [8] 83% | [9] 93.1%

COc1ccc(-c2ccc(-c3ccc(C(=N)N)cn3)s2)cc1OC
inactive: [1] 97.5% | [2] 41.8% | [3] 94.9% | [4] 89% | [5] 121% | [6] 101% | [7] 99.1% | [8] 83.4% | [9] 114%

COc1cc(C2NN=C3c4ccccc4CCC32)cc(OC)c1OC (stereo not given)
active: [9] -36.4%
inactive: [1] 92.5% | [2] 42.8% | [3] 48.6% | [4] 48.4% | [5] 87.2% | [6] 84% | [7] 102% | [8] 85.4%

Cn1c(=O)cc(NC(=O)CN2CCN(c3cc4c(cc3F)c(=O)c(C(=O)O)cn4C3CC3)CC2)[nH]c1=O
inactive: [1] 103% | [2] 100% | [3] 104% | [4] 98.5% | [5] 102% | [6] 92.7% | [7] 101% | [8] 102% | [9] 100%

Cc1cc(N)n(S(=O)(=O)c2oc(-c3ccccc3)nc2C#N)n1
active: [2] 7.1% | [3] -49%
inactive: [1] 103% | [4] 94.1% | [5] 92.3% | [6] 103% | [7] 101% | [8] 108% | [9] 101%

COc1cc2c(cc1OCCCCCn1c3ccccc3c3ccccc31)N=C[C@@H]1CCCN1C2=O
active: [1] -53.3% | [2] -21.1% | [3] -64.7% | [4] -87.1% | [5] -80.7% | [6] -59.9% | [8] -85.8% | [9] -55.4%
inactive: [7] 11.7%
